# Publication PMC4631838
# Columns and labels:
# Experiment in all cases: cross-link between two proteins; cross-linking mass spectrometry
# [1] = target: DNA-directed RNA polymerase II subunit RPB3 (UniProt P16370)
# [2] = target: DNA-directed RNA polymerase II subunit RPB7 (UniProt P34087)
# [3] = target: DNA-directed RNA polymerase II subunit RPB11 (UniProt P38902)
# [4] = target: DNA-directed RNA polymerase II subunit RPB9 (UniProt P27999)
# [5] = target: DNA-directed RNA polymerases I, II, and III subunit RPABC1 (UniProt P20434)
# Sequence of DNA-directed RNA polymerases I, II, and III subunit RPABC1 (P20434 whole entry): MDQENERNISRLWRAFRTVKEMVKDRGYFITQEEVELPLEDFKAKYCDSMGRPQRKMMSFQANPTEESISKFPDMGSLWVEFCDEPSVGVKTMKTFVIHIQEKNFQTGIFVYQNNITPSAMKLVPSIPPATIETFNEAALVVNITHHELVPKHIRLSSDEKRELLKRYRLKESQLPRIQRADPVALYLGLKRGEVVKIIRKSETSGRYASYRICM
# [6] = target: DNA-directed RNA polymerases I, II, and III subunit RPABC2 (UniProt P20435)
# Sequence of DNA-directed RNA polymerases I, II, and III subunit RPABC2 (P20435 whole entry): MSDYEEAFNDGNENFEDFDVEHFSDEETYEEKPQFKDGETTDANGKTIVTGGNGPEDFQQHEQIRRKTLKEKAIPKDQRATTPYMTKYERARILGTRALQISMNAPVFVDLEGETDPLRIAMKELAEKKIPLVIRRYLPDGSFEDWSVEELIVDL
# [7] = target: DNA-directed RNA polymerases I, II, and III subunit RPABC3 (UniProt P20436)
# Sequence of DNA-directed RNA polymerases I, II, and III subunit RPABC3 (P20436 whole entry): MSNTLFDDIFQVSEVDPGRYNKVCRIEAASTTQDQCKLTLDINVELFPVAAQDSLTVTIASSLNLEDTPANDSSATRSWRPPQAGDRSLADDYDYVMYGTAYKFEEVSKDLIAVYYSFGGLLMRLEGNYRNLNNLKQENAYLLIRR
# Sequence of DNA-directed RNA polymerase II subunit RPB1, P04050 (P04050 whole entry): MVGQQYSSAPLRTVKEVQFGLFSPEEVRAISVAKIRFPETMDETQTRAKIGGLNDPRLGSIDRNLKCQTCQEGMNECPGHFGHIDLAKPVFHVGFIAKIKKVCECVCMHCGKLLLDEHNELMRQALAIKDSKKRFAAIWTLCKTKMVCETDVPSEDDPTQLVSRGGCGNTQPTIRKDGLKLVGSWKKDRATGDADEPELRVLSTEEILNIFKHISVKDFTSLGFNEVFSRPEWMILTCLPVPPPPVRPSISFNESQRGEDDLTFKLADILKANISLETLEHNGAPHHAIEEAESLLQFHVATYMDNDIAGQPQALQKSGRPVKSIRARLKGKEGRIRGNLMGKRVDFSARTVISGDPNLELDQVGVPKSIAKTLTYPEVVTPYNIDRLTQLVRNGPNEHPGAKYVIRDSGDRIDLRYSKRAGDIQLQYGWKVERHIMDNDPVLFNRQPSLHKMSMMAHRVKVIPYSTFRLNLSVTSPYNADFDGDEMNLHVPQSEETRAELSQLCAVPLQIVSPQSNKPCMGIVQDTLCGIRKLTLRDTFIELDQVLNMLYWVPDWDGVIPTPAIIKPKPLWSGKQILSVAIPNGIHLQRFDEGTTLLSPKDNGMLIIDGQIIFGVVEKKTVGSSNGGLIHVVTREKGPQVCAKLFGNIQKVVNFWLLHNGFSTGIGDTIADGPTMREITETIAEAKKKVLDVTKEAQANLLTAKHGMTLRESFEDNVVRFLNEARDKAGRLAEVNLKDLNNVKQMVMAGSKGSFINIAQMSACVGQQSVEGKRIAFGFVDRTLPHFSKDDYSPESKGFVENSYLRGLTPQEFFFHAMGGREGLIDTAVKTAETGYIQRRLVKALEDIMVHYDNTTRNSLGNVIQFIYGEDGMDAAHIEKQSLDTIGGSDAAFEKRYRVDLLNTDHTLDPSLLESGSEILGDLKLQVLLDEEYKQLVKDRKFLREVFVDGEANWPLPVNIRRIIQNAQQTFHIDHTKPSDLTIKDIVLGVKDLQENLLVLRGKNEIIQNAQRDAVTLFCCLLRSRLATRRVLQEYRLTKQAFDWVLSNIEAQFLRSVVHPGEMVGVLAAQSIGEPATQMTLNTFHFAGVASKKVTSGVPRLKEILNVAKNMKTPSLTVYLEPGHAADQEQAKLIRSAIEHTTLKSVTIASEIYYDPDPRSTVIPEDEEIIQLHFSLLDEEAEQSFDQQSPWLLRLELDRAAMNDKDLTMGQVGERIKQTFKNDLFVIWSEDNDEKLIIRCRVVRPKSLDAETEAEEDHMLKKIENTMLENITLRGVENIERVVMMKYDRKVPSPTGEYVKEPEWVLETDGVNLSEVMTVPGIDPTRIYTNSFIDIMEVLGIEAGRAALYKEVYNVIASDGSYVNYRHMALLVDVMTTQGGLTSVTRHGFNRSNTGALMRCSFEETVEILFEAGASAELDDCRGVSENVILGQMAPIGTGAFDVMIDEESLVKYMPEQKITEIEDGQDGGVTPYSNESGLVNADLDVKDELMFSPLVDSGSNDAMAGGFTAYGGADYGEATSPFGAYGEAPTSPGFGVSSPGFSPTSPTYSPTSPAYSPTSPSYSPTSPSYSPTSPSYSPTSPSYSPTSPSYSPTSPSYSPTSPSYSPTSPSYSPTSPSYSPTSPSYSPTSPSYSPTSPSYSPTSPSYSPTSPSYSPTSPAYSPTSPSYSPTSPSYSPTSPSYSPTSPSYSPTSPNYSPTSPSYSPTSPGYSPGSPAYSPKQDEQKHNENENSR
# Sequence of DNA-directed RNA polymerase II subunit RPB2, P08518 (P08518 whole entry): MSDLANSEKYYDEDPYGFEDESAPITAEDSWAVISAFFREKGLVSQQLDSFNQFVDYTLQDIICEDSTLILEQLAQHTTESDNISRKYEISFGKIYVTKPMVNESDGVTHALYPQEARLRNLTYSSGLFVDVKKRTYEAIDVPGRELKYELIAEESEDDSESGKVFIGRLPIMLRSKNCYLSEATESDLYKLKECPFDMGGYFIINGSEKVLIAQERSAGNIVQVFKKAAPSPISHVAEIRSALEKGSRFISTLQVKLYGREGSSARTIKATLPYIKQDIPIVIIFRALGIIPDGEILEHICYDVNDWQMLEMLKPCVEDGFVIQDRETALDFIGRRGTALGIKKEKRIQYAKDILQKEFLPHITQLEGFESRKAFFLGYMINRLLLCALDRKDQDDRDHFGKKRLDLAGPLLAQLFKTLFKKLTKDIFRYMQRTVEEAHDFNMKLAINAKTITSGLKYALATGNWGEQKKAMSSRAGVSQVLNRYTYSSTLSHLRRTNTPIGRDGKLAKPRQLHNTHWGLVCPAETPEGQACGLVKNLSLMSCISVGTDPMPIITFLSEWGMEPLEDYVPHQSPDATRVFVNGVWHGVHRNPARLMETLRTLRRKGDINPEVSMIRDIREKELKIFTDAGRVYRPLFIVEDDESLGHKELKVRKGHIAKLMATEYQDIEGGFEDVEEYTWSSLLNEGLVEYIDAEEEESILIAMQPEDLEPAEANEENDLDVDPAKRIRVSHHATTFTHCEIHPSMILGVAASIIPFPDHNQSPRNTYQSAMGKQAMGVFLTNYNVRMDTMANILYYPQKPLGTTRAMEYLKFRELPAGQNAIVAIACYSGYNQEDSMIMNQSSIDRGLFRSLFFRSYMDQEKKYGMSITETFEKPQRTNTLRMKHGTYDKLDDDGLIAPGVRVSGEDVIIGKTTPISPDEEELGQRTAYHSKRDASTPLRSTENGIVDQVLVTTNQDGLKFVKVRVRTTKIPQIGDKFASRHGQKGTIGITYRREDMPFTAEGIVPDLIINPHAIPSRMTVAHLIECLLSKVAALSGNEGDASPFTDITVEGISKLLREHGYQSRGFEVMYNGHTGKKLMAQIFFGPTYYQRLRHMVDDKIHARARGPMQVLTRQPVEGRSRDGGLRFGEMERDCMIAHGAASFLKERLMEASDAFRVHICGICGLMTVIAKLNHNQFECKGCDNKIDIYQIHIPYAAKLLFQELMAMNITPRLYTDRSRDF
# Sequence of DNA-directed RNA polymerase II subunit RPB3 (P16370 whole entry): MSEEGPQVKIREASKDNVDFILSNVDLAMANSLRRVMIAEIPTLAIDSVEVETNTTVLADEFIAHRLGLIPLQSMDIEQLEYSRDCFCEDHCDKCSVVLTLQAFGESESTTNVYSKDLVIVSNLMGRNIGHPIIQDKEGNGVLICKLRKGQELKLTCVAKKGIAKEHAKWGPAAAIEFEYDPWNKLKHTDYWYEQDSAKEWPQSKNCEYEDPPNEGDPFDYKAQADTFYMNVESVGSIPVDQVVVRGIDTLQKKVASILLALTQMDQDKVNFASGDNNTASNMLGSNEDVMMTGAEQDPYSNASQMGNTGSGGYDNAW
# Sequence of DNA-directed RNA polymerase II subunit RPB11 (P38902 whole entry): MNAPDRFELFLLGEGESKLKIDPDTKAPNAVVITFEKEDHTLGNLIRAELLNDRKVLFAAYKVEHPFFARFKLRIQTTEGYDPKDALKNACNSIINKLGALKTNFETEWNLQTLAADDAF
# Sequence of DNA-directed RNA polymerase II subunit RPB9 (P27999 whole entry): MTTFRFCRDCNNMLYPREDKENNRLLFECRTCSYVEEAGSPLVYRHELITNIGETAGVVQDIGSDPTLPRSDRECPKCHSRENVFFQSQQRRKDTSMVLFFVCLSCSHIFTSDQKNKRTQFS
# Sequence of DNA-directed RNA polymerase II subunit RPB7 (P34087 whole entry): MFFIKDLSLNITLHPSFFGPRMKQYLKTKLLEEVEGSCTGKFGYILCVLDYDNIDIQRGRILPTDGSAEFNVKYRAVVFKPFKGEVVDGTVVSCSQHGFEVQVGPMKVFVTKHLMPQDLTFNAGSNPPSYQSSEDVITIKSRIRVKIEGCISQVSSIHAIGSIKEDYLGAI
substance,measurement,setting,value
"DNA-directed RNA polymerase II subunit RPB2, P08518",listed as a hit,[1],yes
"DNA-directed RNA polymerase II subunit RPB4, P20433",listed as a hit,[2],yes
"DNA-directed RNA polymerase II subunit RPB1, P04050",listed as a hit,[3],yes
same,listed as a hit,[4],yes
same,listed as a hit,[5],yes
same,listed as a hit,[6],yes
same,listed as a hit,[7],yes
"DNA-directed RNA polymerases I, II, and III subunit RPABC1, P20434",listed as a hit,[6],yes
